ChEMBL document CHEMBL1961873, “Compounds: GSK PKIS; Assays: Nanosyn kinase panel” (2012)

Legend:
[1] = biological target: Calcium/calmodulin-dependent protein kinase type II subunit alpha (Homo sapiens) (UniProt Q9UQM7); details: at 1 µM;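 note: reported value is a mean percent inhibition of CAMK2A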
[2] = biological target: Calcium/calmodulin-dependent protein kinase type II subunit delta (Homo sapiens) (UniProt Q13557); details: at 0.1 µM
[3] = biological target: Calcium/calmodulin-dependent protein kinase type II subunit delta (Homo sapiens) (UniProt Q13557); details: at 1 µM
[4] = biological target: T1, Calcium/calmodulin-dependent protein kinase type IV (Homo sapiens) (UniProt Q16566); details: at 0.1 µM
T1 sequence (whole entry): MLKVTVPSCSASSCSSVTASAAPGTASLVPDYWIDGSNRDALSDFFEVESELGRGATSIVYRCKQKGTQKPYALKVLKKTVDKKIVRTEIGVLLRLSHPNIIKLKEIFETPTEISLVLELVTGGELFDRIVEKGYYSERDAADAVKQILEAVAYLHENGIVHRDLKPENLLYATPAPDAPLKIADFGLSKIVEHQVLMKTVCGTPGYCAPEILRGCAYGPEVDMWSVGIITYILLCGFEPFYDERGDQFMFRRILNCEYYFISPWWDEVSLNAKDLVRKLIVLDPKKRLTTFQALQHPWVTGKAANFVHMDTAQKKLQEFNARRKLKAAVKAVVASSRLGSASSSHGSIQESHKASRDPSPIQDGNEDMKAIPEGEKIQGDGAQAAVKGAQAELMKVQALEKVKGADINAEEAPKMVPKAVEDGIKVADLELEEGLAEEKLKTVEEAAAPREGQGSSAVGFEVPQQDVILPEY

[5] = biological target: T1, Calcium/calmodulin-dependent protein kinase type IV (Homo sapiens); details: at 1 µM
[6] = biological target: T2, Serine/threonine-protein kinase Chk1 (Homo sapiens) (UniProt O14757); details: at 0.1 µM
T2 sequence (whole entry): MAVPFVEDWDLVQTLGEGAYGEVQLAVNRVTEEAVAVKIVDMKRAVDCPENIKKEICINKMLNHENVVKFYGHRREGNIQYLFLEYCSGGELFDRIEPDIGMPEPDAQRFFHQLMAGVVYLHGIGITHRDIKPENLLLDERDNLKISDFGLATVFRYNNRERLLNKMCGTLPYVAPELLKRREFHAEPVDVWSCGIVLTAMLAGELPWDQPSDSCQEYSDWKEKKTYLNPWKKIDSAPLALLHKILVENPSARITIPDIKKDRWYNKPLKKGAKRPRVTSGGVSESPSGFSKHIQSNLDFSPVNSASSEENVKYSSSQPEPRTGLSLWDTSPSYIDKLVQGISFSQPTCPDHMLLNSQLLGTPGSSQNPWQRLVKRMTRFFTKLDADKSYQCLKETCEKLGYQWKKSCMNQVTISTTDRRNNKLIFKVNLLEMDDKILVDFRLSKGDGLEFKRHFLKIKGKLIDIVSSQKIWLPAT

[7] = biological target: T2, Serine/threonine-protein kinase Chk1 (Homo sapiens); details: at 1 µM
[8] = biological target: Serine/threonine-protein kinase Chk2 (Homo sapiens) (UniProt O96017); details: at 0.1 µM
Sequence of Serine/threonine-protein kinase Chk2 (Homo sapiens) (O96017 whole entry): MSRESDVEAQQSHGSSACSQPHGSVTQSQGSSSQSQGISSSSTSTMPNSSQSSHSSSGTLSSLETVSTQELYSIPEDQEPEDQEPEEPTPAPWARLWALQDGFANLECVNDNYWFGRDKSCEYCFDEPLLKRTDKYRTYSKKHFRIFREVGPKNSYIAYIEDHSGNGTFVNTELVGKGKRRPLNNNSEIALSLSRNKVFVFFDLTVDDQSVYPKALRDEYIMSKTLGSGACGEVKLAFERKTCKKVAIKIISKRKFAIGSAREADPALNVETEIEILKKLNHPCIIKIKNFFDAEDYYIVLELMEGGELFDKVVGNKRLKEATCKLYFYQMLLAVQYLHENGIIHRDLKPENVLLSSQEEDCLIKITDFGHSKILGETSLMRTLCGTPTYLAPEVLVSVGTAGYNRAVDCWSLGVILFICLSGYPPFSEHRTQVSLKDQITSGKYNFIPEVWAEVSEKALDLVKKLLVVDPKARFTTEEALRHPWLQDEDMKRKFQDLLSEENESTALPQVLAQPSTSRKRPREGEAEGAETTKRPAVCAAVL

[9] = biological target: Serine/threonine-protein kinase Chk2 (Homo sapiens) (UniProt O96017); details: at 1 µM
[10] = biological target: Death-associated protein kinase 1 (Homo sapiens) (UniProt P53355); details: at 0.1 µM
[11] = biological target: Death-associated protein kinase 1 (Homo sapiens) (UniProt P53355); details: at 1 µM
[12] = biological target: T3, Serine/threonine-protein kinase DCLK2 (Homo sapiens) (UniProt Q8N568); details: at 0.1 µM
T3 sequence (whole entry): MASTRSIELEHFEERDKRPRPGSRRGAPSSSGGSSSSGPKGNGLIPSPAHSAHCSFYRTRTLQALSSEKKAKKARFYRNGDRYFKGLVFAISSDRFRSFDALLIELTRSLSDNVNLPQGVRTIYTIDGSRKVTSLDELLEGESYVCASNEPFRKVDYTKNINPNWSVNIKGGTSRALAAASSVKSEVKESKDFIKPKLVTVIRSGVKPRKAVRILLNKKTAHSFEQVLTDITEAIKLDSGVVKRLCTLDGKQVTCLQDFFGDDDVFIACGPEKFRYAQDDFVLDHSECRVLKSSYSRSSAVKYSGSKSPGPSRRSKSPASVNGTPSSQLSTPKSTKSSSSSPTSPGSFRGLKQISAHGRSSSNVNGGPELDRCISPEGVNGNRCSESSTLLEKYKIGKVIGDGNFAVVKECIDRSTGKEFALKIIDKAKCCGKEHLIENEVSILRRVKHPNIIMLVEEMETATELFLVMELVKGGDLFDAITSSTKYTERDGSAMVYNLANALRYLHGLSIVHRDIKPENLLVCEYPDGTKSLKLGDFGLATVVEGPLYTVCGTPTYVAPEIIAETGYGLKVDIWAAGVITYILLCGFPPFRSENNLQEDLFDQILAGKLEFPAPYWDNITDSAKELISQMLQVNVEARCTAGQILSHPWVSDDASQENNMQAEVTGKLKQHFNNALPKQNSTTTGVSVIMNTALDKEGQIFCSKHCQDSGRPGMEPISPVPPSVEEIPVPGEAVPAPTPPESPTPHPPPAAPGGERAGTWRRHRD

[13] = biological target: T3, Serine/threonine-protein kinase DCLK2 (Homo sapiens); details: at 1 µM
[14] = biological target: MAP kinase-activated protein kinase 2 (Homo sapiens) (UniProt P49137); details: at 0.1 µM
Sequence of MAP kinase-activated protein kinase 2 (Homo sapiens) (P49137 whole entry, looked up): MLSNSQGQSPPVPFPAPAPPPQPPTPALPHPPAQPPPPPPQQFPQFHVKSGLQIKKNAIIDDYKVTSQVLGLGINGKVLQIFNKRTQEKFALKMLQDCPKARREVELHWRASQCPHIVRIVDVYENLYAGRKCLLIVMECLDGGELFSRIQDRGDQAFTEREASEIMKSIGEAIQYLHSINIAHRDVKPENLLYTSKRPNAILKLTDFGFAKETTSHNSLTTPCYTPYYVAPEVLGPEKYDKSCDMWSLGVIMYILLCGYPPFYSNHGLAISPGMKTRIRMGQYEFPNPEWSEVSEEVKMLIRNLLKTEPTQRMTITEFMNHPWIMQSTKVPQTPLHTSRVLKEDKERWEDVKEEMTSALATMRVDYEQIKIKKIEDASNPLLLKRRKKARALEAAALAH

[15] = biological target: MAP kinase-activated protein kinase 2 (Homo sapiens) (UniProt P49137); details: at 1 µM
[16] = biological target: MAP kinase-activated protein kinase 3 (Homo sapiens) (UniProt Q16644); details: at 0.1 µM
Sequence of MAP kinase-activated protein kinase 3 (Homo sapiens) (Q16644 whole entry, looked up): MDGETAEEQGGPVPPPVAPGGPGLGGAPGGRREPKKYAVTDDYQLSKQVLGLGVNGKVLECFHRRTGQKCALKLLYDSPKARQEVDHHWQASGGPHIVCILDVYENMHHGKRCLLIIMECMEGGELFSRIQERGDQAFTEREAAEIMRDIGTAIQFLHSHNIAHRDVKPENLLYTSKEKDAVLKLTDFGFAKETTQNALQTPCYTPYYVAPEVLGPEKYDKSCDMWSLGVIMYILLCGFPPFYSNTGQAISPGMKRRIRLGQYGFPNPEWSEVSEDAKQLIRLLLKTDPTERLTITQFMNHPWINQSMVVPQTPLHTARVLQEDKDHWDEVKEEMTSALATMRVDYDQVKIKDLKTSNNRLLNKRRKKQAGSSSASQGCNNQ

[17] = biological target: MAP kinase-activated protein kinase 3 (Homo sapiens) (UniProt Q16644); details: at 1 µM
[18] = biological target: Serine/threonine-protein kinase MARK1 (Homo sapiens) (UniProt Q9P0L2); details: at 0.1 µM
Sequence of Serine/threonine-protein kinase MARK1 (Homo sapiens) (Q9P0L2 whole entry, looked up): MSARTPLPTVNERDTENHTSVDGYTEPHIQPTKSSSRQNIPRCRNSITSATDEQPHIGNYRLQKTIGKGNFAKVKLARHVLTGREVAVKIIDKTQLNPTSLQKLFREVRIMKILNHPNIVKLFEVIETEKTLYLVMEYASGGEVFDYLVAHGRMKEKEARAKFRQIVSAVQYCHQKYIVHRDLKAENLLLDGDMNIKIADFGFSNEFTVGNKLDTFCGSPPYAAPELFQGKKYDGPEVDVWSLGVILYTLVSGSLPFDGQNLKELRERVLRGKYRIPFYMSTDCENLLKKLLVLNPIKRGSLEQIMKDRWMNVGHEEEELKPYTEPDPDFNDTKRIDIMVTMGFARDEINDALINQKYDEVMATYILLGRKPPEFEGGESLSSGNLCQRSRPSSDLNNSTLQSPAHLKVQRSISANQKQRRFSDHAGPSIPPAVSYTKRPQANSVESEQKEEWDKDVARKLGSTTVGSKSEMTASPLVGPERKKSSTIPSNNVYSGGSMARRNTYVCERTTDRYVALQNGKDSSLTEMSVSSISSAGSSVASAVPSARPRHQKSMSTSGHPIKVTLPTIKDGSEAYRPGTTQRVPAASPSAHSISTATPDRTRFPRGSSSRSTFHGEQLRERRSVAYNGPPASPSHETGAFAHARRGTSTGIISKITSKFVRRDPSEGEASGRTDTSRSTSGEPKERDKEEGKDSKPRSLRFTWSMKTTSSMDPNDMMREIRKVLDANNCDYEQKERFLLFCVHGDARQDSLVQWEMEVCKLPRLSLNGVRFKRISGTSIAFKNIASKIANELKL

[19] = biological target: Serine/threonine-protein kinase MARK1 (Homo sapiens) (UniProt Q9P0L2); details: at 1 µM
[20] = biological target: MAP/microtubule affinity-regulating kinase 3 (Homo sapiens) (UniProt P27448); details: at 0.1 µM;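 note: mean percent inhibition of MARK3 kinase activity, measured within the GSK PKIS screening panel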
Sequence of MAP/microtubule affinity-regulating kinase 3 (Homo sapiens) (P27448 whole entry, looked up): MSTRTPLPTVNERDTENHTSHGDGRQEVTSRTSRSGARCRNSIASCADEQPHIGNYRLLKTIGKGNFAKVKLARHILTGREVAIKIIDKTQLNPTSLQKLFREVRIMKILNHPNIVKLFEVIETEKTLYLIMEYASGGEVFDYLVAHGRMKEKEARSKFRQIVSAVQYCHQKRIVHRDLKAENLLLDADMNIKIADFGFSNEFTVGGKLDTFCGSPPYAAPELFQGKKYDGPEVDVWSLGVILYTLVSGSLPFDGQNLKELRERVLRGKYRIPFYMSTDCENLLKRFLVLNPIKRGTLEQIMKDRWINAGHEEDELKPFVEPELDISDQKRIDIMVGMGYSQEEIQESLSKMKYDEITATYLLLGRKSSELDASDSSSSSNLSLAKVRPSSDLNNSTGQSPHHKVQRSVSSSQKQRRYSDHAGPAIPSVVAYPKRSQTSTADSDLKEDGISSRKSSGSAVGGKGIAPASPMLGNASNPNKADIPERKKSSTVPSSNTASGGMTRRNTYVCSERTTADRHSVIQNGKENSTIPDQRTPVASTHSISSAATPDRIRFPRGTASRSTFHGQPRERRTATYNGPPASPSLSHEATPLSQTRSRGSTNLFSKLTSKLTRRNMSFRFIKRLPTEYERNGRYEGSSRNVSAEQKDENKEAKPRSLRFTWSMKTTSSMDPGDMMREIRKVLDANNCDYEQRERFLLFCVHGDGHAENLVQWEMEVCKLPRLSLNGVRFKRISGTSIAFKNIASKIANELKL

Sequence of Calcium/calmodulin-dependent protein kinase type II subunit delta (Homo sapiens) (Q13557 whole entry): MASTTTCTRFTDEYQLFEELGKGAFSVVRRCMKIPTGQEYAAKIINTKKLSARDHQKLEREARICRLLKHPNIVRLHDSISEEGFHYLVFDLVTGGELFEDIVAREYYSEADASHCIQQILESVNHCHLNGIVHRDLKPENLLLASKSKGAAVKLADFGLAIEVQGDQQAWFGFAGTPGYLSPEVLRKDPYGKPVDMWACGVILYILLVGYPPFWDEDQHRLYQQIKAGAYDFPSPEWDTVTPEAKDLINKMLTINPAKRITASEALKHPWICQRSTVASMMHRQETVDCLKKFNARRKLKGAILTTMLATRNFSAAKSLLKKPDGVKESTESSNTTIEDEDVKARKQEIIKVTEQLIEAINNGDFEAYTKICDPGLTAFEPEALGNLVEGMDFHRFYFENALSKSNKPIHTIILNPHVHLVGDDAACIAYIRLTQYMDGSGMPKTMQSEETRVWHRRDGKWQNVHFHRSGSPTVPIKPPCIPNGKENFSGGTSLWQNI
Sequence of Calcium/calmodulin-dependent protein kinase type II subunit alpha (Homo sapiens) (Q9UQM7 whole entry): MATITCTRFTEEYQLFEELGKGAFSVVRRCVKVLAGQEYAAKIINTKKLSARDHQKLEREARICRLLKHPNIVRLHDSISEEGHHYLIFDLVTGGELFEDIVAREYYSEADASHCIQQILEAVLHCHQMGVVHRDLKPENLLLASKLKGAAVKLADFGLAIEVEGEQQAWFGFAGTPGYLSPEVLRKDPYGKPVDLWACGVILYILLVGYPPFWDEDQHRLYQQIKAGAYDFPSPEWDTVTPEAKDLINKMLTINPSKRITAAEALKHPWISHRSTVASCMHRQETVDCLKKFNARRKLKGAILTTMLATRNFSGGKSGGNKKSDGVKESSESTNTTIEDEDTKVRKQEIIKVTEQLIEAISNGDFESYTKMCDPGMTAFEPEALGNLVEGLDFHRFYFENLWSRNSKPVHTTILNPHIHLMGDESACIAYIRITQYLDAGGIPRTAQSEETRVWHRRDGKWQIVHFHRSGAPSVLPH

SMILES | inhibition [1] [%] | inhibition [2] [%] | inhibition [3] [%] | inhibition [4] [%] | inhibition [5] [%] | inhibition [6] [%] | inhibition [7] [%] | inhibition [8] [%] | inhibition [9] [%] | inhibition [10] [%] | inhibition [11] [%] | inhibition [12] [%] | inhibition [13] [%] | inhibition [14] [%] | inhibition [15] [%] | inhibition [16] [%] | inhibition [17] [%] | inhibition [18] [%] | inhibition [19] [%] | inhibition [20] [%]
OCc1ccc(-c2nc(-c3ccccn3)c(-c3ccc4c(c3)OCO4)[nH]2)cc1 | 5.43 | 4.96 | 4.65 | 0.02 | -0.32 | 3.36 | 3.17 | 3.25 | 4.36 | 4.31 | 6.09 | 2.19 | 2.76 | 1.95 | 1.87 | 3.91 | 6.87 | 4.66 | 4.32 | 4.6
CS(=O)(=O)Nc1cccc(-c2ccc3c(NC(=O)C4CC4)n[nH]c3c2)c1 | 2.85 | 3.31 | 3 | 1.21 | 0.65 | 1.78 | 1.91 | 0.51 | 0.84 | 1.43 | 3.29 | 2.43 | 1.35 | 0.07 | 0.38 | -0.07 | 0.93 | 0.98 | 3.49 | 1.49
COc1cccc(-n2ncc3c(N/N=C/c4ccc(C)cc4)ncnc32)c1 | 5.56 | 4.56 | 12.5 | 1.46 | 4.68 | -5.6 | -5.11 | -1.83 | 2.47 | -3.26 | -4.37 | 0.26 | 2.82 | -0.94 | 0.98 | -0.57 | -0.87 | 3.16 | 6.21 | 2.69
O=S(=O)(CCOCc1ccc(-c2ccc3ncnc(Nc4ccc(OCc5cccc(F)c5)c(Cl)c4)c3c2)o1)c1ccccc1 | -0.9 | 0.42 | 1.29 | -1.19 | -1.67 | 3.34 | 2.55 | 1.33 | 3.09 | 1.67 | 0.71 | -0.21 | 1.2 | 0.69 | 0.79 | -0.36 | 2.16 | -0.2 | 2.87 | 0.76
CCS(=O)(=O)c1ccc(OC)c(Nc2nccc(N(C)c3ccc4c(C)n[nH]c4c3)n2)c1 | -0.61 | 3.29 | 6.46 | -1.76 | -2.8 | 4.57 | 2.19 | 3.81 | 8.77 | 7.35 | 4.98 | -0.1 | 2.14 | 2.62 | 1.63 | 3.91 | 6.4 | 2.93 | 3.99 | 3.81
CCCN1CCCC(c2ccc(Nc3nc(Nc4cc(F)ccc4C(N)=O)c4cc[nH]c4n3)c(OC)c2)C1 (stereo not given) | 44.9 | 26.9 | 72.8 | 7.83 | 36.1 | -4.38 | 8.07 | 48.9 | 79.1 | 3.54 | 47.1 | 2.57 | 7.08 | 2.17 | 3.54 | 8.62 | 17.3 | 11 | 52.9 | 19.9
Cc1ccc(C(=O)NC2CC2)cc1-c1ccc2[nH]ncc2c1 | -2.98 | -2.96 | 1.9 | -2.05 | -2.16 | -1.76 | -4.22 | -4.46 | -3.82 | -2.57 | -2.38 | -3.53 | -2.34 | -2.72 | -1.94 | 3.22 | 18.7 | 0.44 | 2.83 | 1.64
CCn1c(-c2nonc2N)nc2c(C#CC(C)(C)O)nc(OCCNC)cc21 | 3.51 | 3.94 | 7.7 | -0.53 | 2.52 | -0.01 | 1.87 | 3.74 | 6.21 | 1.77 | -0.74 | -0.8 | -0.85 | 1.85 | 2.88 | 2.43 | 3.56 | 1.55 | 10.3 | 0.62
NS(=O)(=O)c1cccc(Nc2cc(-c3ccc(F)cc3)n[nH]2)c1 | 3.11 | 2.57 | 7.84 | -1.7 | -3.94 | -1.71 | 17.6 | 8.44 | 11.9 | 10.4 | 11.9 | 0.71 | -0.18 | 4.39 | 4.71 | 9.87 | 9.68 | 3.98 | 17.5 | 5.25
COc1ccc2ncnc(Nc3ccc(OCc4ccccc4)cc3)c2c1 | 2.13 | 0.77 | 1.93 | 0.01 | 0.04 | 0.93 | 3.17 | 1.65 | 14.2 | 3.34 | 3.26 | -5.53 | -8.44 | 1.42 | -2.28 | 2.72 | 4.71 | 1.85 | 3.7 | 1.64
CN(C)C(=O)O[C@H]1CN[C@H](C#Cc2cc3ncnc(Nc4ccc(OCc5cccc(F)c5)c(Cl)c4)c3s2)C1 | 1.77 | 2.42 | 2.41 | 1.15 | 0.23 | 0.86 | 2.73 | 1.56 | 3.31 | 1.79 | 2.24 | -0.33 | 2.04 | 1.5 | 0.84 | 2.84 | 2.58 | 2.51 | 2.11 | 2.14
Cc1ccc(O)cc1Nc1ccnc2ccc(S(C)(=O)=O)cc12 | 6.06 | 3.19 | 3.36 | -1.1 | -1.84 | 8.75 | 9.21 | 8.1 | 15.1 | 12.2 | 13.2 | 2.11 | 1.09 | 4.78 | 5.17 | 14.2 | 24.2 | 4.73 | 7.33 | 2.7
COc1cccc(-n2nc(C)c3c(N/N=C(\C)c4ccncc4)ncnc32)c1 | -0.32 | 0.75 | 1.55 | -0.54 | 0.81 | 0.24 | 0.57 | 0.02 | 0.48 | 0.32 | -0.72 | -1 | 0.33 | 0.1 | 0.45 | 0.03 | 0.31 | 0.08 | 1.32 | -0.48
